Tau FP inhib = blocks human tau fibril formation measured by polarization; P10636; K18 P301L tau heparin fibrillization, Alexa594 FP, 6 h; Potency, µM (highest dose often 57.7 µM), for the others: top-dose activity, negative = inhibition, most hits filed as inhibitors; 0.39% of 280,000 active; AID 1468; note: potency is the fitted concentration of half-maximal effect; nearly all actives have a fitted effect of over 55% in size
Target sequence (P10636 561-689 P618L limits assumed): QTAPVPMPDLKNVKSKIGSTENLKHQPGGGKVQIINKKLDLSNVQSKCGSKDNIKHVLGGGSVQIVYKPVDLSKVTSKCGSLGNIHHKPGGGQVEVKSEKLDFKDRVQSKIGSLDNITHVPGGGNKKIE
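Steps: dispense K18 P301L tau (15 uM plus 0.24 uM Alexa 594 tracer, final) in pH 7 sodium acetate; add compound; add heparin (20 uM final); incubate 6 hr, 37 C; add ThT (30 uM final); after 1 hr ambient, read FP.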
Sfp inh = inhibitors of Bacillus subtilis Sfp phosphopantetheinyl transferase; AID 1490; Biochemical Sfp PPTase activity, qHTS; 3.5% of 310,000 active; Potency, µM, inactives show largest response in the series, negative = inhibition, usual class: inhibitors;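 note: the enzyme is Sfp with the accession as filed and its product quenches rhodamine fluorescence; potency is the fitted concentration of half-maximal effect; 0% = enzyme reaction without inhibitor and -100% = no enzyme wells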
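Fluorescence-quenching assay: 15 nM Sfp-PPTase preincubated 15 min at room temperature with compound, then 5 uM rhodamine-CoA and 12.5 uM BHQ-2-labelled YbbR peptide added. Fluorescence (ex 525/em 598 nm) read at start and after 30 min; difference gives rate.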
Tau fluor counter = counter-screen for tau fibril formation inhibitors; tau K18 P301L Alexa594 fluorescence, heparin fibrillization; Potency, µM (titrated, usually from 57.7 µM), for the others: at the top dose activity change, negative = decrease; 0.93% of 280,000 active; AID 1463; note: potency is the fitted concentration of half-maximal effect; nearly all actives have a fitted effect of over 55% in size
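Human K18 P301L tau (15 uM unlabeled plus 0.24 uM Alexa 594-labeled, final) in 100 mM sodium acetate pH 7 was mixed with compound and 20 uM heparin and incubated 6 hr at 37 C.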
Coupling enz = inhibits coupling enzyme system, counter-screen for aldolase hits | coupling enzyme system counterscreen, AmpLite Red fluorescence | activity change, negative = inhibition, % at 58.2 µM, hits read low | 0.67% of 290,000 active; in the data active = activity change below about -30%
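Counterscreen lacking aldolase: glyceraldehyde-3-phosphate coupling-enzyme reagent preincubated 10 min at RT with compound (at 57.5 uM final), then substrate/coupling system with AmpLite Red added; fluorescence read at 525/598 nm after 20 min RT.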
JMJD2E inh = JMJD2E (human) inhibition | B2RXH2 | Potency, µM (doses to about 57.1 µM), for inactives: at the top dose activity change, negative = inhibition, actives largely listed as inhibitors | AID 2147 | JMJD2E catalytic domain, FDH-coupled NADH fluorescence (FDH is formaldehyde dehydrogenase) | 1.6% of 230,000 active; active = well fitted inhibition curve with a large enough effect, not every such curve was filed as active; inconclusive = small, poorly fitted or top-dose-only effect, or another doubt; inactive = no such curve, though single readings can be large or run the other way;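 note: potency is the fitted concentration of half-maximal effect; 0% = wells with enzyme and -100% = buffer wells without enzyme; nearly all actives have a fitted effect of over 50% in size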
Target sequence (B2RXH2 1-337 limits assumed): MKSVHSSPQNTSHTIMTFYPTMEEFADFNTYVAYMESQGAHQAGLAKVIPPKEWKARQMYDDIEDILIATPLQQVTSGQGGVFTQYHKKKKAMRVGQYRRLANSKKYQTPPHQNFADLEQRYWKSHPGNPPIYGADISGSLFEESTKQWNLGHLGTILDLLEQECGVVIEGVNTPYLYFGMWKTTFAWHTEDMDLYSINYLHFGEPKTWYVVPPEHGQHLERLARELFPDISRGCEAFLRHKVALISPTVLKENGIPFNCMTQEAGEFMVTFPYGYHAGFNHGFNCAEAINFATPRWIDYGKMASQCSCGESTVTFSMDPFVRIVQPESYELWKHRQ
Tau fibril ThT = inhibitors of human tau fibril formation, thioflavin T binding; Potency, µM (doses to about 57.4 µM), inactives show top-dose activity, negative = inhibition, most hits filed as inhibitors; recombinant tau K18 P301L (four-repeat tau fragment), heparin-induced fibrillization, ThT fluorescence; 2.1% of 270,000 active; AID 1460; P10636; note: potency is the fitted concentration of half-maximal effect; nearly all actives have a fitted effect of over 55% in size
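K18 P301L tau (15 uM + 0.24 uM Alexa 594-tagged), heparin 20 uM, NaOAc pH 7, 6 h 37 C; ThT 30 uM, 1 h RT, ex 450/em 510 nm.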
An asterisk follows results filed as active; ? = inconclusive; / = not tested or not shown; [ ] = remark or other dose. A selection: hits, their analogues and other compounds. The true share with any hit is near 5.3%. Unless noted, calls come from the whole dose curve; as a rule, active = well fitted curve in the direction sought with a large enough effect; inconclusive = small, poorly fitted or top-dose-only effect, or another doubt; inactive = no such curve, though single readings can be large; an effect the other way counts as inactive or inconclusive. Unless noted, % is set by controls: 0 for no effect and ±100 for the full control effect.

SMILES	Tau FP inhib	Sfp inh	Tau fluor counter	Coupling enz	JMJD2E inh	Tau fibril ThT
CCOC(=S)SSC(=S)OCC	/	5.6µM*	/	/	/	/
CN1C(=O)/C(=C\c2ccc(Br)s2)C(=O)NC1=S	/	40µM*	/	2	/	/
Cc1c(Cl)ccc2sc(N3CCN(C(=O)CCS(=O)(=O)c4ccc(F)cc4)CC3)nc12	-9%	/	-17%	/	/	?
CCN(CC)C(=O)c1ccc2c(c1)C1C(Cl)C(Sc3ccccc3[N+](=O)[O-])CC1C(C(=O)O)N2 (stereo not given)	?	45µM*	?	-6	?	?
Cc1cccc(CN2CCN(c3ccc(Cl)cc3)CC2)c1	-1%	-15%	-17%	4	22µM*	?
CC(C)C[C@H](NC(=O)CNC(=O)[C@H](CCC(N)=O)NC(=O)[C@H](Cc1ccc(O)cc1)NC(=O)[C@@H](NC(=O)[C@H](Cc1ccc(O)cc1)NC(=O)CNC(=O)[C@@H](N)CCCN=C(N)N)C(C)C)C(=O)O	/	0%	/	7	/	/
COc1ccc2c(c1OC)C(=O)OC2C1c2cc3c(cc2CCN1C)OCO3 (stereo not given)	-3%	13%	-5%	1	?	1%
NC(=S)/N=C/c1c(O)[nH]c(=O)[nH]c1=O	?	-18%	-11%	2	?	?
N=C(N)c1c(O)n(C2CCCCC2)c(=O)n(C2CCCCC2)c1=O	28µM*	24%	?	-5	-9%	0%
N#CC(C#N)=NNc1ccc(OC(F)(F)F)cc1	?	?	?	12	-17%	7.9µM*
O=C1NC(=S)NC(=O)C12C(c1ccc(F)cc1)NC(=S)NC2c1ccc(F)cc1 (stereo not given)	7%	40µM*	2%	4	3%	-11%
CCOc1ccc(NC(=O)CN(c2ccc(Cl)cc2C)S(=O)(=O)c2ccccc2)cc1	-23%	/	?	/	/	-16%
O=C1NC(=O)N(c2ccccc2)C(=O)/C1=C\c1ccc([N+](=O)[O-])o1	?	18µM*	?	-6	?	18µM*
COP(=S)(OC)Oc1ccc(Sc2ccc(OP(=S)(OC)OC)cc2)cc1	/	40µM*	/	/	/	/
CCOC(=O)c1c(C)c(P(=S)(N2CCOCC2)N2CCOCC2)n(C)c1C	-4%	32µM*	0%	1	-8%	-3%
O=C1NC(=O)N(c2ccc(Br)cc2)C(=O)/C1=C/c1ccsc1	-6%	32µM*	-15%	2	-9%	?
C=CCc1cc(C=C2C(=O)NC(=O)NC2=O)cc(OC)c1OCc1ccc(C(=O)O)cc1	?	56µM*	-15%	12	?	?
CCc1ccc(N2C(=O)NC(=O)/C(=C\C=C\c3ccco3)C2=O)cc1	13µM*	50µM*	-7%	-2	-17%	10µM*
CN1CCN(c2ncc3ncc(=O)n(C)c3n2)CC1	/	-9%	/	2	/	/
CCOc1ccccc1NC(=O)c1sc2nc3c(cc2c1N)CN(Cc1ccccc1)CC3	17%	/	?	/	/	-14%
C=CCN1C(=O)/C(=C/c2cc(C)n(-c3ccccn3)c2C)C(=O)NC1=S	-3%	?	-18%	6	-1%	?
C[C@]12N[C@@H](Cc3ccccc31)c1ccccc12	-3%	-2%	-6%	3	-17%	-8%
O=c1[nH]c(O)c(Cc2ccc3c(c2)OCO3)c(=O)[nH]1	15%	7%	?	2	-1%	/
NCC(O)c1cc(O)c(O)cc1F (stereo not given)	?	/	-28%	/	14µM*	11µM*
CN1C(=O)C(=Cc2ccc(N3CCCCCC3)o2)C(=O)N(C)C1=S	-4%	-22%	?	-1	5%	13µM*
COC(=O)N(c1ccccc1)P1(=S)OCCO1	?	5.6µM*	-1%	-2	-3%	?
